# Screening data (PubChem)
# CYP2C9 act – human CYP2C9 activators, primary screen, biochemical, luminescence | 96,000 tested, 1.4% active | activation factor at 5 µM | recombinant CYP2C9, luciferin-H conversion; stronger effect = higher value; factor 1 = untreated enzyme, 0 = blocked;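 active = activation factor of 2 or more for CYP2C9 at a 5 µM dose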;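 also: 0 = sulfaphenazole-blocked wells and 1 = vehicle-only wells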
# CYP2C19 activ – human CYP2C19 activators, primary screen, biochemical, luminescence. 96,000 tested, under 10 active. activation factor at 5 µM. recombinant CYP2C19, luciferin-H EGE luminescence; stronger effect = higher value; 0 = fully inhibited enzyme, 1 = untreated enzyme. Cytochrome P450 2C19 (Homo sapiens), P33261;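 active = activation factor of at least 2 at 5 µM in the primary screen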;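 also: 0 = wells with 2.5 mM tranylcypromine and 1 = vehicle-only wells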
# Target sequence (P33261 whole entry, looked up): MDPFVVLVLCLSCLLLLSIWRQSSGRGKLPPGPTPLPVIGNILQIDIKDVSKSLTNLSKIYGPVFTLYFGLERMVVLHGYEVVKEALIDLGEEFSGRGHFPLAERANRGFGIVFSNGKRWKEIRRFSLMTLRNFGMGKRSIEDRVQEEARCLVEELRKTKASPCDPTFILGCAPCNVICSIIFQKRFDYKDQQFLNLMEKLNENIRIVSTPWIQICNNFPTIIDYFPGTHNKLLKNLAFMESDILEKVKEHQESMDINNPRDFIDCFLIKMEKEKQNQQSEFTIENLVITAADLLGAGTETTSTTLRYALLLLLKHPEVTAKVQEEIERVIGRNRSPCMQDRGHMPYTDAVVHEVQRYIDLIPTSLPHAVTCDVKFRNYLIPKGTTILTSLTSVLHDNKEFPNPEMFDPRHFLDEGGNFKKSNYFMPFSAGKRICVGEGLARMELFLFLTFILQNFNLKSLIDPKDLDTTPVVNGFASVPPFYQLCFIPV
# CYP2C19 inhib – blockers of cytochrome P450 2C19 activity – biochemical, luminescence, ADME assay, primary screen; P33261; CYP2C19 Supersomes, luciferin-H EGE luminescence, 30 min; inhibition, % at 5 µM; 96,000 tested, 21% active; AID 778, 2007;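 active = CYP2C19 inhibition above a set limit at 5 µM in the primary screen, cut at about 50% in these data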;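 also: plate controls were negative control wells for no effect and 2.5 mM tranylcypromine positive control for full effect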
# PLAP act – PLAP enzyme activators, biochemical, luminescence, HTS. Alkaline phosphatase, placental type (Homo sapiens), P05187. purified PLAP enzyme, luminescent substrate read-out; stronger effect = higher value. activation fold at 20 µM. 96,000 tested, 1.2% active; in the data active = activation fold above about 2
# CYP2C9 inh – blockers of cytochrome P450 2C9 activity – biochemical, luminescence, ADME assay, primary screen | P11712 | CYP2C9 Supersomes, luciferin-H conversion | inhibition, % at 5 µM | 96,000 tested, 20% active;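 active = blocking of liver enzyme CYP2C9 beyond about 50% at 5 µM, limit read from the data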
# * = called active by the depositor; . = no result shown. An excerpt weighted towards active compounds, which were near 31% of everything screened.
SMILES,CYP2C9 act,CYP2C19 activ,CYP2C19 inhib,PLAP act,CYP2C9 inh
O=C(CN1CCOCC1)Nc1ccc(S(=O)(=O)N2CCCCCC2)cc1,1,0.9,7,1.1,1
Cc1csc(NC(=O)C2COc3ccccc3O2)n1 (configuration not stated),0.5,0.2,83*,1.2,48
CCCc1nnc(NC(=O)C2CCCO2)s1 (configuration not stated),0.9,0.9,8,0.9,6
C=CCn1c(SCC(=O)Nc2ccc(N(C)C)cc2)nnc1-c1cccc(C)c1,0.6,0.7,29,1.2,37
COc1ccccc1-c1cc(C(=O)NC(C)c2ccccc2)no1 (configuration not stated),2.8*,0.9,10,1,-179
CCOC(=O)CSc1nc(C)c(C(=O)OCC)s1,0.3,0.6,38,1.2,65*
CCOCC(=O)Nc1cccc(C(=O)OCC)c1,0.9,0.8,21,0.8,15
COc1ccc(-c2noc(-c3ccccc3-c3ccccc3)n2)cc1,0.8,1.1,-5,0.9,16
CCCn1c(SCC(=O)N2CCc3ccccc32)nnc1-c1ccco1,0.8,0.5,49,1.4,19
CCCCc1ccc(NC(=O)CSCc2cc(=O)[nH][nH]2)cc1,0.8,0.8,23,2.3*,16
COc1cc(S(=O)(=O)N2CCCCCC2)c(OC)cc1Br,0.3,0,96*,0.8,75*
CCc1nc2c(nnn2Cc2ccc(F)cc2)c(=O)[nH]1,0.9,0.1,88*,1.3,10
Cc1ccc(S(=O)(=O)Cc2ccc(C(=O)N3CCN(c4cc(C)ccc4C)CC3)o2)cc1,0.9,1,-2,0.9,6
COc1cc(C(=O)N2CCN(c3ncnc4sc(C)c(C)c34)CC2)cc(OC)c1OC,0.3,0.3,73*,1.3,70*
Cc1cc(Cl)ccc1OCC(=O)NCCCN1CCOCC1,1,0.6,42,1.6,-1
CCOc1ccc(CNC(=O)c2cc3oc4ccccc4c3n2C)cc1,0.5,0.8,23,1.1,52*
O=S(=O)(c1ccccc1)c1nc(Nc2ccccc2N2CCOCC2)sc1Cl,0.1,0.3,74*,1.5,88*
COc1cccc(/C=N/n2c(N)nc3ccccc32)c1OC,0.8,0.7,31,1.5,19
Cc1c(C#N)c(N)c(C(=O)c2ccccc2)n1Cc1ccccc1,0.2,0,99*,1.1,76*
CC1=CC(C)(C)Nc2ccc(C)cc21,1.2,0.9,9,1.2,-21
O=C(Cn1c(CN2CCCCC2)nc2ccccc2c1=O)Nc1ccccc1,0.6,0.1,88*,0.9,41
Cc1nc2ccccc2c(=O)n1/N=C/c1cn(-c2ccccc2)nc1-c1cccs1,0,0.2,80*,1.7,98*
CC(=O)Nc1ccc(S(=O)(=O)Nc2c(C)nn(-c3ccccc3)c2C)cc1,0.8,0.8,18,1,17
CCOC(=O)c1cnc(=O)[nH]c1C,1,1.1,-9,1.1,-3
Cc1ccc(S(=O)(=O)c2nc(C)c3c(n2)CCC3)cc1,2.2*,0.6,36,1.1,-117
SMILES,CYP2C9 act,CYP2C19 activ,CYP2C19 inhib,PLAP act,CYP2C9 inh
CCCCOc1ccc(S(=O)(=O)Nc2cccnc2)cc1,0.1,0.4,61*,1.1,89*
CNC(=S)Nc1cc(OC)ccc1OC,1,1,3,1,-1
Cn1c(=O)n(C)c2cc(S(=O)(=O)Nc3ccccc3O)ccc21,0.4,0.2,83*,1.2,59*
Cn1c(=O)cc(OCC(=O)NCc2ccccn2)c2ccccc21,1.5,0.9,8,1,-54
COc1cc(C(=O)N2CCN(C(=O)c3ccccc3)CC2)cc(OC)c1OC,1.2,1.2,-17,1.2,-23
CC1(C)C(=O)C2(CCCC2)C(=O)OC1c1ccco1 (configuration not stated),0.8,0.4,64*,1.1,20
CC(=O)c1cccc(NC(=O)C2CCN(S(=O)(=O)c3cccs3)CC2)c1,0.3,0.1,92*,0.8,68*
CC(C)NC(=O)CSCc1ccccc1Cl,0.8,0.3,66*,0.9,17
CCOC(=O)CCNC(=O)Nc1ccc2nc(C)n(Cc3ccc(Cl)cc3)c(=O)c2c1,0.3,0.5,48,1,71*
CCOC(=O)c1c(NC(=O)c2nn(CC)cc2Br)c(C#N)cn1-c1ccccc1,1,0.2,75*,1,-2
Cn1cccc1C(=O)OCc1cc(Cl)cc2c1OCOC2,2.2*,1,1,0.9,-124
Cc1cc(C)c(S(=O)(=O)N2CCCCC2)cc1N(C)S(=O)(=O)c1ccc(Cl)cc1,0.3,0.6,38,1.3,71*
O=c1[nH]c(SCc2ccccc2Cl)nc2c1CCCC2,0.8,1,-4,0.9,21
CCN1C(=O)c2cccc3c(NC(=O)C4CCCCC4)ccc1c23,1.2,1,1,1.3,-18
c1ccc2c(c1)CC1(CCCC1)n1nnnc1-2,1,0.7,29,0.9,-4
CCOC(=O)c1cc(OC(=O)c2ccccc2)n(-c2ccccc2)n1,1,0.7,27,1,3
CCCOc1ccc2c(=O)c(-c3cc(C(=O)OC)oc3C)c(C)oc2c1,0.5,0.8,20,1.3,48
CC1=C(C(=O)Nc2ccccn2)C(c2cccnc2)n2nnnc2N1 (configuration not stated),1,1,2,1,4
Cc1ccc(/C=C/c2nc3ccccc3s2)s1,0.8,0.3,72*,0.6,24
Cc1c(C(=O)O)sc2ncnc(N3CCCCC3C)c12 (configuration not stated),0.9,1,-4,1,8
O=C(CN1CCC(n2nnc3cc(F)ccc32)CC1)N1CCCc2ccccc21,0.9,0.3,66*,1.5,10
Cc1ccc(NC(=O)CS(=O)CC(=O)NCC2OCCc3ccccc32)c(C)c1 (configuration not stated),0.9,0.7,31,1.5,12
Cc1sc2nc(-c3cccs3)nc(N3CCCN(C)CC3)c2c1C,0.8,0.8,16,1.7,18
